Binding signal data for one sequence are collected here from paper PMC7862700, “An all-to-all approach to the identification of sequence-specific readers for epigenetic DNA modifications on cytosine”.

What all share (assay): DAPPL (digital affinity profiling via proximity ligation, sequencing); 10 mM Tris-HCl pH 7.5, 50 mM NaCl, 1 mM DTT, 4% glycerol, room temperature, 30 min; GST-TFs on glutathione beads, 16-mer random dsDNA library, 0.1% formaldehyde crosslink after washing; high values mean tight binding
Conditions in all cases: protein: recombinant; tags: N-terminal GST; dsDNA, one strand shown

In one assay the target is T1, ELK1 (Homo sapiens, UniProt P19419 1-428).
T1 sequence: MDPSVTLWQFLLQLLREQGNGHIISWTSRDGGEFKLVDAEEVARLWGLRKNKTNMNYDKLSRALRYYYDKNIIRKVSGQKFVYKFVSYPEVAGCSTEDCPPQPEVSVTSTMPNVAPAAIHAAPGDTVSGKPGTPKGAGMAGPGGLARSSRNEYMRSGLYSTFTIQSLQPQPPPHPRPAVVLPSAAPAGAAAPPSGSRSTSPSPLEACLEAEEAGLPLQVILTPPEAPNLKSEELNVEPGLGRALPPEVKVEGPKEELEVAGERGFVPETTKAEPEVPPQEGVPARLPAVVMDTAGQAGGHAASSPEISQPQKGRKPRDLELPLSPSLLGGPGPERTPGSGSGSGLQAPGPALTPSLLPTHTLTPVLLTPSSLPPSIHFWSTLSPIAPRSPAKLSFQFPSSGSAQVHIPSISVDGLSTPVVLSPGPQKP
In short, it runs like this: (§1)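 Each value of binding signal is a hexamer's read frequency for a factor divided by the same hexamer's frequency in the tag-only sample. Barcoded, bead-captured GST fusions of human transcription factors made in yeast were pooled with that sample and incubated with 200 nmole of a random double-stranded 16-mer DNA library in Tris/NaCl/DTT/glycerol buffer at room temperature for 30 min. Washing, 0.1% formaldehyde crosslinking, proximity ligation, PCR and Illumina NextSeq500 sequencing followed.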

Another assay concerns the target T2, GABPA (Homo sapiens, UniProt Q06546 1-454).
T2 sequence: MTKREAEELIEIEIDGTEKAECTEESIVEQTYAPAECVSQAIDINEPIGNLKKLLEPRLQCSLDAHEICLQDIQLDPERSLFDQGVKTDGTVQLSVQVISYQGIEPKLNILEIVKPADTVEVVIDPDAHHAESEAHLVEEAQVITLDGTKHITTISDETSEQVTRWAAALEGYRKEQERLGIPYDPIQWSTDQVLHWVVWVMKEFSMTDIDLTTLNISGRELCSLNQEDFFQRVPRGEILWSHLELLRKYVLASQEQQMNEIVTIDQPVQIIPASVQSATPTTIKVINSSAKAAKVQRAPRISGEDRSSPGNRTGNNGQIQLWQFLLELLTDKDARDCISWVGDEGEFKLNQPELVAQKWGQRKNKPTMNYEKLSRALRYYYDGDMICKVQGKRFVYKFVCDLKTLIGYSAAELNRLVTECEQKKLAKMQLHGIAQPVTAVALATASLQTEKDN
A digest of the protocol: as §1

For a further assay, the target named is T3, ERG (Homo sapiens, UniProt P11308 1-479).
T3 sequence: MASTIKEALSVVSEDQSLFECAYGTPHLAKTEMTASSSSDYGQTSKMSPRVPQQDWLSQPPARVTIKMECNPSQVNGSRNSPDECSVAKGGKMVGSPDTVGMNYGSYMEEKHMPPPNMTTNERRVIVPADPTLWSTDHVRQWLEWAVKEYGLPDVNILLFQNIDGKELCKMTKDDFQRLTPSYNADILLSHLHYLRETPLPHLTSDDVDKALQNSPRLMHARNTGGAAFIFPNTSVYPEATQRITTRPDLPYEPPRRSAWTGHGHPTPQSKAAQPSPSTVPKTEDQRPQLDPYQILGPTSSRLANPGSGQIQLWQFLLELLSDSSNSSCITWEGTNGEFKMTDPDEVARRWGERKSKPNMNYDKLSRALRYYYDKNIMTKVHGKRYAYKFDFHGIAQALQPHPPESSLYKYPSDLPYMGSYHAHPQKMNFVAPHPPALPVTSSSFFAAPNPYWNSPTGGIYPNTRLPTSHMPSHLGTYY
In short, it runs like this:
as §1

The target of a further assay is ELF1 (Homo sapiens, UniProt P32519 1-619). A digest of the protocol: as §1
Chain of ELF1 (P32519 whole entry): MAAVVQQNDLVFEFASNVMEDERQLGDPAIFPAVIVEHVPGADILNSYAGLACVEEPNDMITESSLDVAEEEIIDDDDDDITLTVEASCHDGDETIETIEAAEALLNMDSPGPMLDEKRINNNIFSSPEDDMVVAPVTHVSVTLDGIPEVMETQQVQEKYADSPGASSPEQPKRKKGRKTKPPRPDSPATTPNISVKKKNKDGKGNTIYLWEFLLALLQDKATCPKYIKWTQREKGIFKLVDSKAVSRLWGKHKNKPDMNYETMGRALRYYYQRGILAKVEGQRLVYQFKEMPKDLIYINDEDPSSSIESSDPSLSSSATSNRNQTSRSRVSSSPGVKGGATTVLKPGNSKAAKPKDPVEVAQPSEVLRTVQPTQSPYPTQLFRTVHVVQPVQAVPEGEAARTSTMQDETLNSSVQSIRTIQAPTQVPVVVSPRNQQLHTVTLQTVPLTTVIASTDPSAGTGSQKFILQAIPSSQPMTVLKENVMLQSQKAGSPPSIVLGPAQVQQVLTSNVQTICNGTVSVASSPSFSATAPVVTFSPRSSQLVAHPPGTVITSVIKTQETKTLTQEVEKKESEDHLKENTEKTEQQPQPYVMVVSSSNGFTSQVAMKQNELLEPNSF
Another assay deals with T4, EHF (Homo sapiens, UniProt Q9NZC4 1-300).
T4 sequence: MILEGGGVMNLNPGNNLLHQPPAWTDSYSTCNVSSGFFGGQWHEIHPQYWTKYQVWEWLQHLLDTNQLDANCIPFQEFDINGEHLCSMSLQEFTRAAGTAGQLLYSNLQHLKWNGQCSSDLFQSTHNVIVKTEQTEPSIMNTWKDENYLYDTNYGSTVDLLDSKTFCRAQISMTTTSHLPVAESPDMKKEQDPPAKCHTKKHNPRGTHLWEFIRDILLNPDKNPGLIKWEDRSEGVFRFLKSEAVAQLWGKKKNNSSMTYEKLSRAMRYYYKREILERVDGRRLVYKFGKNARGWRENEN
A digest of the protocol:
as §1

The target in another assay is SPI1 (Homo sapiens, UniProt P17947 1-270). A digest of the protocol: as §1
A further assay deals with SPIB (Homo sapiens, UniProt Q01892 1-262). A digest of the protocol: as §1
Chain of SPIB (Q01892 whole entry): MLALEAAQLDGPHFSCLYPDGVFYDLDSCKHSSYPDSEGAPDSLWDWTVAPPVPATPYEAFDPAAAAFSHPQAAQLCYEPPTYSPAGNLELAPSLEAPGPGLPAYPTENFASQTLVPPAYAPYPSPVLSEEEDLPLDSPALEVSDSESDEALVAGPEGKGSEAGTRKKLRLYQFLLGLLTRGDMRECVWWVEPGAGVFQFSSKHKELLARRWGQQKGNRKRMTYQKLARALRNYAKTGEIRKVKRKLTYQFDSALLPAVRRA
The target in a further assay is ETV5 (Homo sapiens, UniProt P41161 1-510). In short, it runs like this: as §1
Chain of ETV5 (P41161 whole entry): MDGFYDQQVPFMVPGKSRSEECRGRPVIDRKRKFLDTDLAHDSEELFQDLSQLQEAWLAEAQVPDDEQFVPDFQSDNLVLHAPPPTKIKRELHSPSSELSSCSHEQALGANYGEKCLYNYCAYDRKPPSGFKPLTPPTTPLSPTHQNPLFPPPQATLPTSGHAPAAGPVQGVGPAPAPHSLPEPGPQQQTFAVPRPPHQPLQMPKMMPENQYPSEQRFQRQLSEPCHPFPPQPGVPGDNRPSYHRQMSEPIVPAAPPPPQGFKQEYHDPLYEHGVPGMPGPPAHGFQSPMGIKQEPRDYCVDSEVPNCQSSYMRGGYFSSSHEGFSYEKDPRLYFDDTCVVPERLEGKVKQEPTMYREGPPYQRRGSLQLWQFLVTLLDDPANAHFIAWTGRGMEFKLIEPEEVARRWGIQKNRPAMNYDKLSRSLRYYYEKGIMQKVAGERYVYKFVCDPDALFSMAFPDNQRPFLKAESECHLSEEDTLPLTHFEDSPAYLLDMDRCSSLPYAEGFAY
The target of the next assay is T5, SPIC (Homo sapiens, UniProt Q8N5J4 1-248).
T5 sequence: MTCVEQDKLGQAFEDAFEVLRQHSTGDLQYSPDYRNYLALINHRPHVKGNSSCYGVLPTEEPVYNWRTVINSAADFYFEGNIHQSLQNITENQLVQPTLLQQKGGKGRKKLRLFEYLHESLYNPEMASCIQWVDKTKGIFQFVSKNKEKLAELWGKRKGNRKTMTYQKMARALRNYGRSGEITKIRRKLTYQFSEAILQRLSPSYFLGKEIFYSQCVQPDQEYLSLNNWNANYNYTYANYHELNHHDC
In short, it runs like this:
as §1

The target of another assay is ELF4 (Homo sapiens, UniProt Q99607 1-663). In short, it runs like this: as §1
Chain of ELF4 (Q99607 whole entry): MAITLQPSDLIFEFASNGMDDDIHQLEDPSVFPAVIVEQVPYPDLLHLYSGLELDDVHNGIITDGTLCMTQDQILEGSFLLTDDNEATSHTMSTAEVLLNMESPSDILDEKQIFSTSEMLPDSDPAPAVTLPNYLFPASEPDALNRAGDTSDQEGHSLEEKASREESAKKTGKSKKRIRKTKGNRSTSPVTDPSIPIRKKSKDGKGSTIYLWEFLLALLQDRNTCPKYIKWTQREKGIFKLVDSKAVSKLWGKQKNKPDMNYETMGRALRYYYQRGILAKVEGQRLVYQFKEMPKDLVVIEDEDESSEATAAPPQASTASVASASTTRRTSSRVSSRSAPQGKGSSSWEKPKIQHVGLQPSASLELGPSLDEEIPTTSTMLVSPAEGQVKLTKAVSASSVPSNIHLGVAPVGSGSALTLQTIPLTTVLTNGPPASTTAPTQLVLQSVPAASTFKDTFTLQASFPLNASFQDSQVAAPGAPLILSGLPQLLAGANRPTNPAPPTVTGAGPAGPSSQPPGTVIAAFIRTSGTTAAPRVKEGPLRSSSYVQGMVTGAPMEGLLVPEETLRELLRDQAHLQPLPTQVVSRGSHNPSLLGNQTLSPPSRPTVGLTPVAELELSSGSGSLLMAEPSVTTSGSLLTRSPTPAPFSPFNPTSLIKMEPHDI
In another assay the target is T6, ELK4 (Homo sapiens, UniProt P28324-2 1-405).
T6 sequence: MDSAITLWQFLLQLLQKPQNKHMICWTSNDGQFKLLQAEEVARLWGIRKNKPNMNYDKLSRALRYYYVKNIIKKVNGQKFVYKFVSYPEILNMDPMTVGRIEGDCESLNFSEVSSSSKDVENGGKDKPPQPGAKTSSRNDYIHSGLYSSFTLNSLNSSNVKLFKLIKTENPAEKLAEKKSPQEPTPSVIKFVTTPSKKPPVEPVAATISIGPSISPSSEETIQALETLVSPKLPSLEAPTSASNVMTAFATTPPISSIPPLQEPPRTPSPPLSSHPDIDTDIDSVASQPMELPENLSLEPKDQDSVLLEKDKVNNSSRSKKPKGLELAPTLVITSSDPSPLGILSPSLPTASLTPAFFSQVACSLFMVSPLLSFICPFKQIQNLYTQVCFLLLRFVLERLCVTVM
A digest of the protocol: as §1

The target of the next assay is T7, ELF3 (Homo sapiens, UniProt P78545 1-371).
T7 sequence: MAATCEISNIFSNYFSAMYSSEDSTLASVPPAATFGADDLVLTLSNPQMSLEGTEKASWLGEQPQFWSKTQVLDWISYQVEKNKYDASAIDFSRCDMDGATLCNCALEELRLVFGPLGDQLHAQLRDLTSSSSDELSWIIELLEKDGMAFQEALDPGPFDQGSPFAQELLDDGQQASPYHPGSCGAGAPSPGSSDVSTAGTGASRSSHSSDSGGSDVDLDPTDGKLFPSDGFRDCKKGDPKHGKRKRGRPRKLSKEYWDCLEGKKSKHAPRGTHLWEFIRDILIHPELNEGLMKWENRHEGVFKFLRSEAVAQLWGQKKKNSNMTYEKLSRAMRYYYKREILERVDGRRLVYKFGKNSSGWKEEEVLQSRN
In short, it runs like this:
as §1

A further assay addresses ETV1 (Homo sapiens, UniProt P50549 1-477). A digest of the protocol:
as §1

A further assay deals with T8, ERF (Homo sapiens, UniProt P50548 1-548).
T8 sequence: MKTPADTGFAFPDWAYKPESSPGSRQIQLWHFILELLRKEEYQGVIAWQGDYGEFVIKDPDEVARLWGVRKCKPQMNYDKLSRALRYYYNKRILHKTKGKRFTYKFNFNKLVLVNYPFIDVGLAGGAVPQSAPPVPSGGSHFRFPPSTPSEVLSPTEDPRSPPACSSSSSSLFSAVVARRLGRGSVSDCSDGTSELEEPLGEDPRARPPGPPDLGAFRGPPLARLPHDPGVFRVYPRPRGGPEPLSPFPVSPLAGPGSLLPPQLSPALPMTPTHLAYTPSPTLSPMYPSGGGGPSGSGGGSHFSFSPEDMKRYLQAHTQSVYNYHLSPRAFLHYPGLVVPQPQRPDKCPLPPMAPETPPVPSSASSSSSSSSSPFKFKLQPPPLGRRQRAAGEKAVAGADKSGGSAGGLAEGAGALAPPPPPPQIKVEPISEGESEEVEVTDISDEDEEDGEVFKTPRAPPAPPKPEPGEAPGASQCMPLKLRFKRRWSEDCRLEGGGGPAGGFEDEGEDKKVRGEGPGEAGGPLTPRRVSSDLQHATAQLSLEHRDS
A digest of the protocol:
as §1

The next assay concerns the target T9, SPDEF (Homo sapiens, UniProt O95238 1-335).
T9 sequence: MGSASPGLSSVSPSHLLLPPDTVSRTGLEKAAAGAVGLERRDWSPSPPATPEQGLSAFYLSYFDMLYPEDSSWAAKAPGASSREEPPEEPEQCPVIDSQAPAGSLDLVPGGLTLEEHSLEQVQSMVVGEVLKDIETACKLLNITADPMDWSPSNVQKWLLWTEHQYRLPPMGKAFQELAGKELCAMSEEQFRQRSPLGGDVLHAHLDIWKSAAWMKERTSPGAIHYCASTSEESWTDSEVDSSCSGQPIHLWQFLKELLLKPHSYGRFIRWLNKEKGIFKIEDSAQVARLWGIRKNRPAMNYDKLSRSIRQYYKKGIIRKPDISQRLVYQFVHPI
In short, it runs like this: as §1

The next assay deals with T10, ETV3 (Homo sapiens, UniProt P41162-2 1-143).
T10 sequence: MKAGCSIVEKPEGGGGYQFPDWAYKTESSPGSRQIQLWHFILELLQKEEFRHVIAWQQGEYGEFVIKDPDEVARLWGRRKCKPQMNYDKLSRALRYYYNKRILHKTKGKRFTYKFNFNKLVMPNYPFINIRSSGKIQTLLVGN
A digest of the protocol:
as §1

Chain of ETV1 (P50549 whole entry): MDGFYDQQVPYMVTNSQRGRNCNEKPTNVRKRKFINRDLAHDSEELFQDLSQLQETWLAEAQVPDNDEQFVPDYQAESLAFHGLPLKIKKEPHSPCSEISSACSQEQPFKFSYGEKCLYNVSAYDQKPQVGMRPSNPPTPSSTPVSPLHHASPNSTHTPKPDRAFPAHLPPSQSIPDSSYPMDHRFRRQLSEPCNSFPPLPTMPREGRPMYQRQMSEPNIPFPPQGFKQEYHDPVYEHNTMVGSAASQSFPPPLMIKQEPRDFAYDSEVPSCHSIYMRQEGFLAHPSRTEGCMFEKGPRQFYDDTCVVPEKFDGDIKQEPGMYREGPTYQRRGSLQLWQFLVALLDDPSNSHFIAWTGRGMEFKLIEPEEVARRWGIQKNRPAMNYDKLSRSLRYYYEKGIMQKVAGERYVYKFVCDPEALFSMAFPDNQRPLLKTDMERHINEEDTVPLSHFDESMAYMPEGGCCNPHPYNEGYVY

On to GTACTG, for which the binding signal is 1.02 fold enrichment (6-mer frequency, TF over GST control) in the assay with ELK1; 1.04 fold enrichment (6-mer frequency, TF over GST control) with GABPA; 1.09 fold enrichment (6-mer frequency, TF over GST control) with ERG; 1.12 fold enrichment (6-mer frequency, TF over GST control) with ELF1; 1.06 fold enrichment (6-mer frequency, TF over GST control) with EHF; 1.04 fold enrichment (6-mer frequency, TF over GST control) in the assay with SPI1. Further, the binding signal with SPIB is 1 fold enrichment (6-mer frequency, TF over GST control); with ETV5, 1.08 fold enrichment (6-mer frequency, TF over GST control); with SPIC it was 1.04 fold enrichment (6-mer frequency, TF over GST control); in the assay with ELF4 it was 1.05 fold enrichment (6-mer frequency, TF over GST control); with ELK4, 1.15 fold enrichment (6-mer frequency, TF over GST control); in the assay with ELF3 it was 1 fold enrichment (6-mer frequency, TF over GST control). Further, the binding signal with ETV1 is 1.02 fold enrichment (6-mer frequency, TF over GST control); in the assay with ERF it was 1.02 fold enrichment (6-mer frequency, TF over GST control); in the assay with SPDEF, 1.03 fold enrichment (6-mer frequency, TF over GST control); with ETV3, 1.11 fold enrichment (6-mer frequency, TF over GST control).
